Source: the supplement of paper PMC10849652
Targets with a hit are over-represented here; the source holds about 8,800 in all. About 0.5% of all pairs of compound and target were hits.

Assays:
Test in all cases: log2 fold change, soluble protein after heating vs DMSO (PISA); higher = thermal stabilisation; K562 lysate, 10 uM; active = over 0.2 and 3.5 SD of the protein, either way, in both replicates (recomputed)
erlotinib = compound: C#Cc1cccc(Nc2ncnc3cc(OCCOC)c(OCCOC)cc23)c1 [erlotinib]
Method in brief: (§1)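 K562 pellets were dounce-homogenised in PBS pH 7.4 containing 1 mM MgCl2, and the crude extract, at 1 mg/mL protein, was exposed to 10 μM compound for 30 min. Aliquots were heated for 3 min across 48°C-58°C, pooled, brought to 0.5% NP-40 at 4°C and spun at 21,000xg for 90 min, with the supernatant taken as soluble protein. TMTpro 16plex LC-MS/MS with equalised channel sums quantified that protein. Values are log-two fold changes in thermal stability relative to solvent controls, taken from duplicates.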

[1] = compound: C/C(=N\NC(=O)C1=CC(=CC=C1)S(=O)(=O)N2CCOCC2)/C3=C(C=CC(=C3)Cl)O
Method in brief: as §1

[2] = compound: C1=CC(=CC=C1C2=NC3=C(N2)C=C(C=C3)C(=O)N)OC4=CC=C(C=C4)Cl
Method in brief: as §1

[3] = compound: C1=CC2=C(C=CC(=C2)/C=C\3/C(=O)NC(=NCC4=CC=CS4)S3)N=C1
Method in brief: as §1

[4] = compound: C1=CC2=NC=CN=C2C=C1/C=C/3\C(=O)NC(=O)S3
Method in brief: as §1

[5] = compound: C1=CC=C(C=C1)C2=NC(=C(N2)C3=CC=NC=C3)C4=CC(=C(C=C4)Cl)O
Method in brief: as §1

[6] = compound: C1=CC=C2C(=C1)C3=NNC4=CC=CC(=C43)C2=O
Method in brief: as §1

[7] = compound: C1CCN(C1)C(=O)NC2=CC=CC(=C2)NC3=NC=C(C(=N3)NCCC4=CN=CN4)Br
Method in brief: as §1

[8] = compound: C1CN(CCC1(CC2=CC=C(C=C2)Cl)N)C3=NC=NC4=C3C=CN4
Method in brief: as §1

IRAK-1-4 Inhibitor I = compound: C1COCCN1CCN2C3=CC=CC=C3N=C2NC(=O)C4=CC(=CC=C4)[N+](=O)[O-] [IRAK-1-4 Inhibitor I]
Method in brief: as §1

Measured: log2 fold change

HSPA8 (UniProt E9PK54)
inactive: erlotinib 0.045 | [1] -0.222 | [2] -0.045 | [3] -0.099 | [4] 0.014 | [5] -0.044 | [6] 0 | [7] -0.043 | [8] -0.008 | IRAK-1-4 Inhibitor I -0.141

INTS1 (UniProt Q8N201)
Sequence of UniProt Q8N201 (Q8N201 whole entry, looked up): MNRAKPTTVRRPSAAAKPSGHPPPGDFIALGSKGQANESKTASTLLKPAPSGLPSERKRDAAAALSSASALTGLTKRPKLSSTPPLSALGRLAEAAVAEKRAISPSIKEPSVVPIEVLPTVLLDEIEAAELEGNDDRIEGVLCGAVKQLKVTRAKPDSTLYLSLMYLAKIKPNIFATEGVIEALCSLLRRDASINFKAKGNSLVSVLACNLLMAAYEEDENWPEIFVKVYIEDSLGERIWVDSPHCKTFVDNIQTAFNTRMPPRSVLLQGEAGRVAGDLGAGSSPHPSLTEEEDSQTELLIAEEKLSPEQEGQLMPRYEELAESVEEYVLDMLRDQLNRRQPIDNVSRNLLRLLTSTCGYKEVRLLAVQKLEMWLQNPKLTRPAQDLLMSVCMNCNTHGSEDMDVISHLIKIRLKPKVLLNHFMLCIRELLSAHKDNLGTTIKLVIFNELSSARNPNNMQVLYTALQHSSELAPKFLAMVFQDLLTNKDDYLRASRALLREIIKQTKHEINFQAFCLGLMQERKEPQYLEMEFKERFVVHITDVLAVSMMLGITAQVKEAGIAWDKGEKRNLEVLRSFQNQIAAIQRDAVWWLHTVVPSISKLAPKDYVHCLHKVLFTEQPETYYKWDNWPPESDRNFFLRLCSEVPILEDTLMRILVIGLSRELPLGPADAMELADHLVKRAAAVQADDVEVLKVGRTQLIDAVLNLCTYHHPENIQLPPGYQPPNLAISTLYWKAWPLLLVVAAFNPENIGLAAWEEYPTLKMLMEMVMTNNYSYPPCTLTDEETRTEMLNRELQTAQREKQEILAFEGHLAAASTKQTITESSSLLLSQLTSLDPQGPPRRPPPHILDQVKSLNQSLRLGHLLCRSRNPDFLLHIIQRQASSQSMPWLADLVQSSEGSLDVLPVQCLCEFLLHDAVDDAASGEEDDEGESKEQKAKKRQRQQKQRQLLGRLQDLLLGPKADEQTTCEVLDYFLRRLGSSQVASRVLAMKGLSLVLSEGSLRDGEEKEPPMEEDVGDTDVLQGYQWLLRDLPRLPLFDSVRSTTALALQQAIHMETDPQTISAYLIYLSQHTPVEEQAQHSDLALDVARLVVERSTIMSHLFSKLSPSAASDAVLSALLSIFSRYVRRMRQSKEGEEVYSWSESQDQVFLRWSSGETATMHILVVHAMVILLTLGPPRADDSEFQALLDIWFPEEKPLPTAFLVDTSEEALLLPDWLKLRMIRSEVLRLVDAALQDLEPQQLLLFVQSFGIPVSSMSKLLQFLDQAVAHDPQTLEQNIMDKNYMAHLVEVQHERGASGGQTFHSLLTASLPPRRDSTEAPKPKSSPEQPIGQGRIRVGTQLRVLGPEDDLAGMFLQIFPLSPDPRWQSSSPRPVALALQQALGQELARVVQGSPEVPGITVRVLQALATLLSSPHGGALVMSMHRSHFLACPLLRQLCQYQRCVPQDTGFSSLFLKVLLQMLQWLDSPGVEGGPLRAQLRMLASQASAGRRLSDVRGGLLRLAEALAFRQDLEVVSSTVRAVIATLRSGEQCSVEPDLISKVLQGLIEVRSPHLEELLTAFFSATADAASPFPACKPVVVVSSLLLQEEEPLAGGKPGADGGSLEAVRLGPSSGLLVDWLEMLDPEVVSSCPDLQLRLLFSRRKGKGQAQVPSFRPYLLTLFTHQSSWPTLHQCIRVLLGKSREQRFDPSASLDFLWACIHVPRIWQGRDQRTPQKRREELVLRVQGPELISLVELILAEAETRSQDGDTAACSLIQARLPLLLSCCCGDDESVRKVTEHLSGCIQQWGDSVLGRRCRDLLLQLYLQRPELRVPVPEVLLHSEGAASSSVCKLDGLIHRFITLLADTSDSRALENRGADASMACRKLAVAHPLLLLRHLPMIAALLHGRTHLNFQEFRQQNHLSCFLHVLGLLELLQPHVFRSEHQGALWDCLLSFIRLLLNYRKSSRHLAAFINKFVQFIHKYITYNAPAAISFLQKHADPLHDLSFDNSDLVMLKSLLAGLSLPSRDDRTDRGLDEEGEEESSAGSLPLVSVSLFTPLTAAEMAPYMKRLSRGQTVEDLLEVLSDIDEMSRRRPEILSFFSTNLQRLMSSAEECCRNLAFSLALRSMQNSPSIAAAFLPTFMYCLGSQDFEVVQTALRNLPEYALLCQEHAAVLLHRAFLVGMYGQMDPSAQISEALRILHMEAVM
inactive: erlotinib 0.016 | [1] 0.063 | [2] 0.013 | [3] -0.071 | [4] -0.017 | [5] 0.027 | [6] -0.097 | [7] -0.01 | [8] 0.025 | IRAK-1-4 Inhibitor I 0.016

IMPACT (UniProt Q9P2X3)
Sequence of UniProt Q9P2X3 (Q9P2X3 whole entry, looked up): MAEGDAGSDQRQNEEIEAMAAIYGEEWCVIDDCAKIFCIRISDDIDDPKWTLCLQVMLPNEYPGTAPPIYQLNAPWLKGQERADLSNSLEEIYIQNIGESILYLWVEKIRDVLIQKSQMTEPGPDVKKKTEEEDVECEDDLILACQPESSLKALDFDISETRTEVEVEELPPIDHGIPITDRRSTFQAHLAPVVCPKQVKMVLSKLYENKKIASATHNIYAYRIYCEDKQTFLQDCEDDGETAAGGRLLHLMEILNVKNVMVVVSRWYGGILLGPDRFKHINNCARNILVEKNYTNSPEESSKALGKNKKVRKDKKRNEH
inactive: erlotinib -0.03 | [1] 0.13 | [2] 0.014 | [3] 0.083 | [4] 0.043 | [5] 0.056 | [6] 0.001 | [7] 0.06 | [8] -0.082 | IRAK-1-4 Inhibitor I -0.076

GSTCD (UniProt Q8NEC7)
Sequence of UniProt Q8NEC7 (Q8NEC7 whole entry, looked up): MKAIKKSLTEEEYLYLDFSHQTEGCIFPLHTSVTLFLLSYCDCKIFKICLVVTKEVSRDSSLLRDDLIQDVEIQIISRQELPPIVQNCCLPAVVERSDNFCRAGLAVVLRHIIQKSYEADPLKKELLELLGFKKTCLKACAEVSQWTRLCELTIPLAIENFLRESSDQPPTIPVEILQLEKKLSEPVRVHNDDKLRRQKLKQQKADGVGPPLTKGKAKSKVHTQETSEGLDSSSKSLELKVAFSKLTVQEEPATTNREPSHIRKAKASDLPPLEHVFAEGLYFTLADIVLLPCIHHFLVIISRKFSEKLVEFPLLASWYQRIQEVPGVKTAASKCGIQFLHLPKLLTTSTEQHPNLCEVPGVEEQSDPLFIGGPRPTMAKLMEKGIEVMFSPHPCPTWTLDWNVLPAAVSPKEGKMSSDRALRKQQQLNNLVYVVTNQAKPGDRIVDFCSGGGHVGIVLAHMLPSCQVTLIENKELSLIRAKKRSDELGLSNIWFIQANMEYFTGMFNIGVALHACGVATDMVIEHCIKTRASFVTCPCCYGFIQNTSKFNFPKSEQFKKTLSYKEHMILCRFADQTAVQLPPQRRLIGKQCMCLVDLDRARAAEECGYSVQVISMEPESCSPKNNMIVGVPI
inactive: erlotinib 0.041 | [1] -0.017 | [2] -0.037 | [3] 0.033 | [4] -0.027 | [5] 0.012 | [6] -0.021 | [7] -0.028 | [8] 0.005 | IRAK-1-4 Inhibitor I -0.055

HMGCL (UniProt P35914)
inactive: erlotinib 0.002 | [1] -0.089 | [2] 0.032 | [3] -0.016 | [4] -0.047 | [5] -0.005 | [6] -0.035 | [7] 0.005 | [8] 0.008 | IRAK-1-4 Inhibitor I 0.024

HSP90AA4P (UniProt Q58FG1)
Sequence of UniProt Q58FG1 (Q58FG1 whole entry, looked up): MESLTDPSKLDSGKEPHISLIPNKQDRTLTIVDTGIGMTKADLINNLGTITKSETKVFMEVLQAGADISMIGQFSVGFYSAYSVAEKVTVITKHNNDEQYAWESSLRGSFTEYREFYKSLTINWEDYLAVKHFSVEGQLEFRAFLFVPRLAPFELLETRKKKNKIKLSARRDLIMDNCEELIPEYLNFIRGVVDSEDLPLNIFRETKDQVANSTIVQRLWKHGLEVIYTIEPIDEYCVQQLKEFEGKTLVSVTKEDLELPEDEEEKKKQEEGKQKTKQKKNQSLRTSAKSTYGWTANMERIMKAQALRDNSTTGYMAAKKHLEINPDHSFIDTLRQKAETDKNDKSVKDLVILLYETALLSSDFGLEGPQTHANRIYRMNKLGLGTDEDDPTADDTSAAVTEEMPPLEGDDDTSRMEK
inactive: erlotinib -0.064 | [1] 0.994 | [2] 0.097 | [3] 0.018 | [4] -0.129 | [5] 0.023 | [6] -0.003 | [7] -0.032 | [8] -0.09 | IRAK-1-4 Inhibitor I 0.081

GNL3 (UniProt Q9BVP2)
inactive: erlotinib 0.004 | [1] -0.072 | [2] 0.002 | [3] 0.009 | [4] -0.062 | [5] 0.015 | [6] -0.011 | [7] 0.021 | [8] 0.014 | IRAK-1-4 Inhibitor I 0.033

HNRNPD isoform 2 (UniProt Q14103)
inactive: erlotinib -0.001 | [1] -0.014 | [2] -0.022 | [3] -0.027 | [4] 0.049 | [5] 0.014 | [6] -0.023 | [7] 0.012 | [8] -0.009 | IRAK-1-4 Inhibitor I 0.018

HMGB1 (UniProt P09429)
inactive: erlotinib -0.024 | [1] -0.017 | [2] -0.021 | [3] -0.03 | [4] -0.001 | [5] 0.035 | [6] 0.007 | [7] 0.012 | [8] 0.001 | IRAK-1-4 Inhibitor I -0.015

HSPA8 (UniProt P11142)
inactive: erlotinib -0.022 | [1] 0.003 | [2] 0.008 | [3] 0.002 | [4] -0.028 | [5] -0.004 | [6] 0.038 | [7] 0.016 | [8] -0.009 | IRAK-1-4 Inhibitor I -0.008

KBTBD4 isoform 2 (UniProt Q9NVX7)
inactive: erlotinib 0.09 | [1] 0.013 | [2] 0.036 | [3] 0.013 | [4] -0.096 | [5] 0.016 | [6] -0.073 | [7] -0.028 | [8] 0.013 | IRAK-1-4 Inhibitor I -0.017

KCTD20 (UniProt Q7Z5Y7)
inactive: erlotinib 0.072 | [1] -0.145 | [2] -0.006 | [3] 0 | [4] 0.001 | [5] 0.063 | [6] 0.038 | [7] 0.081 | [8] 0.083 | IRAK-1-4 Inhibitor I 0.048

HLCS (UniProt P50747)
inactive: erlotinib 0.019 | [1] -0.071 | [2] 0.013 | [3] 0.03 | [4] -0.017 | [5] -0.004 | [6] -0.019 | [7] 0.008 | [8] -0.034 | IRAK-1-4 Inhibitor I -0.008

INTS14 (UniProt Q96SY0)
inactive: erlotinib 0.007 | [1] -0.13 | [2] 0.025 | [3] 0.008 | [4] -0.012 | [5] -0.001 | [6] 0.018 | [7] -0.01 | [8] 0 | IRAK-1-4 Inhibitor I 0.006

ISY1 isoform 1 (UniProt Q9ULR0)
inactive: erlotinib 0.022 | [1] 0.07 | [2] 0.02 | [3] 0.06 | [4] 0.018 | [5] 0.004 | [6] -0.004 | [7] 0.031 | [8] 0.068 | IRAK-1-4 Inhibitor I 0.014

HS1BP3 (UniProt Q53T59)
Sequence of UniProt Q53T59 (Q53T59 whole entry, looked up): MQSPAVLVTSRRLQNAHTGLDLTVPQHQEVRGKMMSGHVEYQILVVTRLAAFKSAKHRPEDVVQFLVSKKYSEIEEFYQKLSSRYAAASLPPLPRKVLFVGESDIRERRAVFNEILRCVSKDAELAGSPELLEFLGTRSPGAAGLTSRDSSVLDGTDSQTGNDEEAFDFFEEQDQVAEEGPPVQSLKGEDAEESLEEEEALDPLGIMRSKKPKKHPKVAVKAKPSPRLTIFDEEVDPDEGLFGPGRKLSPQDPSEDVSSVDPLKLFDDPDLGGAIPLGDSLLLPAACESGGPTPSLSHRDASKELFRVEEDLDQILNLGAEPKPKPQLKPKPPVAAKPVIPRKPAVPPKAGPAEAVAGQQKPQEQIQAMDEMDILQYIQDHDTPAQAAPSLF
inactive: erlotinib -0.019 | [1] -0.04 | [2] 0.007 | [3] -0.013 | [4] -0.027 | [5] -0.031 | [6] 0.029 | [7] -0.022 | [8] 0.01 | IRAK-1-4 Inhibitor I 0.01

H4C1 (UniProt P62805)
inactive: erlotinib 0.065 | [1] 0.499 | [2] -0.023 | [3] -0.042 | [4] -0.024 | [5] 0.252 | [6] -0.008 | [7] 0.067 | [8] -0.052 | IRAK-1-4 Inhibitor I -0.067

KBTBD2 (UniProt Q8IY47)
inactive: erlotinib -0.002 | [1] 0.019 | [2] 0.056 | [3] 0 | [4] 0.011 | [5] 0.016 | [6] -0.079 | [7] -0.023 | [8] 0.052 | IRAK-1-4 Inhibitor I 0.097

INTS5 (UniProt Q6P9B9)
inactive: erlotinib 0.002 | [1] -0.061 | [2] -0.082 | [3] -0.04 | [4] 0.068 | [5] -0.072 | [6] -0.098 | [7] -0.001 | [8] 0.247 | IRAK-1-4 Inhibitor I -0.015

ILRUN (UniProt Q9H6K1)
Sequence of UniProt Q9H6K1 (Q9H6K1 whole entry, looked up): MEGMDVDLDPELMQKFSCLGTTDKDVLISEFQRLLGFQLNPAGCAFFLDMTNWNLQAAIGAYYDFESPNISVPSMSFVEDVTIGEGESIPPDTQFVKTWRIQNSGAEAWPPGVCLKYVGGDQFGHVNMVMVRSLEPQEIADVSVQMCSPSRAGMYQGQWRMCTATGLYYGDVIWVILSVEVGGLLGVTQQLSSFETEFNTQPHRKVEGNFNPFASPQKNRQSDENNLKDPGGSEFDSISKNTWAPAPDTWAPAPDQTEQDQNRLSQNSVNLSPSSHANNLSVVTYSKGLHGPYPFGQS
inactive: erlotinib -0.004 | [1] 0.056 | [2] 0.004 | [3] -0.018 | [4] 0.016 | [5] 0.018 | [6] 0.011 | [7] 0.006 | [8] 0.033 | IRAK-1-4 Inhibitor I 0.02

ITPRIP (UniProt Q8IWB1)
inactive: erlotinib 0.218 | [2] -0.16

GORASP1 (UniProt Q9BQQ3)
inactive: erlotinib -0.081 | [1] -0.026 | [2] -0.019 | [3] 0.05 | [5] 0.01 | [6] -0.057 | [7] 0.049 | [8] 0.018 | IRAK-1-4 Inhibitor I -0.023

HMGN5 (UniProt Q5JSK9)
inactive: [4] -0.128 | [7] 0.008 | [8] -0.076

GOLPH3 (UniProt Q9H4A6)
Sequence of UniProt Q9H4A6 (Q9H4A6 whole entry, looked up): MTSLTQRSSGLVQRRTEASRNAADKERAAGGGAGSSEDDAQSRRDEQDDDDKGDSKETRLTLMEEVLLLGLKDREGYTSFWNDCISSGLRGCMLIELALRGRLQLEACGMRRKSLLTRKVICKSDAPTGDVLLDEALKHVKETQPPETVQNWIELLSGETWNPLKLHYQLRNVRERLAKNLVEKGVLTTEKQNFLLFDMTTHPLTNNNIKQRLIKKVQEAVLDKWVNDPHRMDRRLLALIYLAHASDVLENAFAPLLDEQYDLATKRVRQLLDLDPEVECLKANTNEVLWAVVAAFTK
inactive: erlotinib 0.022 | [1] -0.041 | [2] -0.075 | [3] 0.017 | [4] 0.012 | [5] 0.004 | [6] 0.019 | [7] -0.008 | [8] -0.02 | IRAK-1-4 Inhibitor I 0.035

HECW2 (UniProt Q9P2P5)
inactive: erlotinib -0.012 | [1] 0.009 | [2] -0.093 | [3] 0.013 | [5] -0.075 | [6] 0.023 | [7] 0.029 | [8] -0.118 | IRAK-1-4 Inhibitor I 0.082

ITGB1BP2 (UniProt Q9UKP3)
Sequence of UniProt Q9UKP3 (Q9UKP3 whole entry, looked up): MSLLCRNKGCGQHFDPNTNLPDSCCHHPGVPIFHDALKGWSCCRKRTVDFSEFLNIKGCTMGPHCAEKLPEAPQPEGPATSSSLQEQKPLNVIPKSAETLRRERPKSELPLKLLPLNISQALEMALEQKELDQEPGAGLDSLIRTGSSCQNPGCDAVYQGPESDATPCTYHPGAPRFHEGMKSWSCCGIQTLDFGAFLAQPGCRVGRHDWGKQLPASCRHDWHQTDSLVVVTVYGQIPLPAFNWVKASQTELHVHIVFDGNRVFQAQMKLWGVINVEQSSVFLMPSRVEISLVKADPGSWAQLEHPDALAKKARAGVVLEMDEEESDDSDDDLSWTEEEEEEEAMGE
inactive: [1] 0.017 | [3] -0.001 | [6] 0.039 | [7] -0.117 | [8] 0.09

GOLPH3L (UniProt Q9H4A5)
inactive: erlotinib 0.028 | [1] -0.003 | [2] 0.012 | [3] 0.07 | [4] -0.03 | [5] 0.092 | [6] -0.085 | [7] 0.005 | [8] 0.03 | IRAK-1-4 Inhibitor I 0.023

IGFBP4 (UniProt P22692)
inactive: erlotinib 0.06 | [2] 0.025 | [4] 0.218 | [5] -0.033 | IRAK-1-4 Inhibitor I 0.016

IPP (UniProt Q9Y573)
inactive: erlotinib -0.04 | [1] -0.192 | [2] -0.017 | [3] -0.181 | [5] 0.025 | [6] -0.105 | [7] 0.179 | [8] 0.041 | IRAK-1-4 Inhibitor I -0.035

HNRNPUL1 (UniProt M0R247)
inactive: erlotinib -0.046 | [2] 0.079 | [4] -0.049
